Source: PubChem
Sampled rows, rich in hits. Any-hit rate of the full collection: about 1.4%.
BRCA1 expr act: qHTS Assay to Identify Small Molecule Activators of BRCA1 Expression | Potency, µM (doses to about 46.1 µM), hits mostly activators | 1.1% of 380,000 active | MCF7-BRCA1-FFLuc reporter, luminescence, 48 h; response scale: scaled: vehicle 0%, 10 µM genistein 100%; note: nearly all actives have a fitted effect of over 80% in size
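MCF7 cells carrying a BRCA1-firefly luciferase reporter (2000 cells/well, phenol-red free MEM) were attached for 2 h at 37 °C, then given compounds for 48 h. Luminescence was read 15 min after luciferase reagent; activity normalized to genistein (10 microM) and DMSO.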
TSHR antag: Antagonists of the Thyroid Stimulating Hormone Receptor: HTS campaign; Thyrotropin receptor (Homo sapiens), P16473; TSHR-expressing cells, TSH-stimulated cAMP HTRF, 2 h; active compounds read low; activity change, negative = inhibition, % at 11.5 µM; 0.2% of 330,000 active; AID 504810, 2011;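 active = activity change below a set negative limit, meaning inhibition stronger than a set level, cut at about -70% in these data; inconclusive = activity change between two set negative limits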
Target sequence (P16473 whole entry, looked up): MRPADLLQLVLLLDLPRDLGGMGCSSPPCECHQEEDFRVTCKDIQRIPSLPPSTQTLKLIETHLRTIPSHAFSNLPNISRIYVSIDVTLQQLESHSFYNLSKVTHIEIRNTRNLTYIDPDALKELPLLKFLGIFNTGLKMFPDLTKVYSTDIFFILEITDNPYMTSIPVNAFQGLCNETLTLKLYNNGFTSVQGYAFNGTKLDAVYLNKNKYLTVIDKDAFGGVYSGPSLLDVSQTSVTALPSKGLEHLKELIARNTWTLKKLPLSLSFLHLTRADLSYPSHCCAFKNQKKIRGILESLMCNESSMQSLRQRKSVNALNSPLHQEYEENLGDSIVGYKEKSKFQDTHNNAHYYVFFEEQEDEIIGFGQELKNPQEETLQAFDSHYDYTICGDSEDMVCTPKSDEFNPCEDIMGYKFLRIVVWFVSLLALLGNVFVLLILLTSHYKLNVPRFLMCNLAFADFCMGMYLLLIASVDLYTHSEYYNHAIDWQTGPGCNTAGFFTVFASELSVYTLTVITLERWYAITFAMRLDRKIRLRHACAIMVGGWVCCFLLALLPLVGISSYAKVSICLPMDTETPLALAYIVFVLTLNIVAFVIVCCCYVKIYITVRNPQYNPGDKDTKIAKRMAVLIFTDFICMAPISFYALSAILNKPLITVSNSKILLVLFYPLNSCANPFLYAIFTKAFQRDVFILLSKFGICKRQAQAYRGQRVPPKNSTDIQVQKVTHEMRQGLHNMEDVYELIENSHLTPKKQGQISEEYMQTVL
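Read-out is FRET at 665 nm (cryptate excitation 337 nm) from a cryptate-tagged anti-cAMP antibody, competed by cell cAMP against cAMP-d2. Compounds are tested on freshly harvested TSHR cells challenged with 4nM TSH (EC80) for 2 hours at 37 deg C.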
TCR activator: Activators of T cell receptors: qHTS campaign. primary human leukocytes, anti-CD3, IL-2 HTRF, 48 h. Potency, µM (highest dose often 9.22 µM), usual class: activators. 330,000 tested, under 10 active. AID 504894, 2011
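HTRF read-out of IL-2 secretion: europium cryptate donor excited at 320nm, d2 acceptor emission at 665nm. Cells were primary human leukocytes incubated 48 hr with compounds and a-CD3 beads, supplying TCR signal only.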
N370S GC mod: qHTS Assay for Inhibitors and Activators of N370S glucocerebrosidase as a Potential Chaperone Treatment of Gaucher Disease; N370S GC spleen homogenate, 4MU-glucoside fluorescence; Potency, µM (highest dose often 59.4 µM), actives largely listed as inhibitors; 0.092% of 330,000 active; AID 2101, 2009
GLS inh: qHTS for Inhibitors of Glutaminase (GLS); GLS enzymatic activity, qHTS titration; AID 624170, 2012; Potency, µM (doses to about 45.5 µM), hits mostly inhibitors; Glutaminase kidney isoform, mitochondrial (Homo sapiens), O94925; 0.21% of 410,000 active
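Glutamate formation by hKGA was monitored fluorometrically using coupled glutamate oxidase, HRP and Amplex Red. Substrate was added as 1 mM L-glutamine solution; incubation was 30 min at RT after an initial read.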
p53 reactivation: qHTS assay for re-activators of p53 using a Luc reporter | Potency, µM (highest dose often 92.2 µM), usual class: activators | 0.063% of 320,000 active | AID 504706, 2011 | H1299 p53-A138V BP100-luciferase reporter, luminescence, 24 h; note: nearly all actives have a fitted effect of over 45% in size
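p53-null H1299 cells stably carrying temperature-sensitive p53-A138V and a BP100-luciferase reporter were pinned with compounds (4-point, 1:5 series) and held 24 hrs at 37 deg C. Luminescence was read 10 min after detection reagent.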
A number is an active result; i = inactive; ? = inconclusive; nt = no result given; ! = not confirmed by another sample. Unless noted, calls come from the whole dose curve; as a rule, active = well fitted curve in the direction sought with a large enough effect; inconclusive = small, poorly fitted or top-dose-only effect, or another doubt; inactive = no such curve, though single readings can be large; an effect the other way counts as inactive or inconclusive.

SMILES	BRCA1 expr act	TSHR antag	TCR activator	N370S GC mod	GLS inh	p53 reactivation
COc1cc(OC)c(OC)cc1/C=C/c1ccc2ccccc2[n+]1C	i	nt	nt	nt	nt	nt
COC(=O)c1ccc(-c2ccc(F)cc2)nc1C	?	i	i	i	i	?
O=C(Nc1ccc2c(c1)COC2=O)c1ccc(Cl)c(Cl)c1	14.1µM	i	i	i	i	?
Clc1ccccc1-c1nc(NCc2cccs2)c2ccccc2n1	nt	nt	nt	7.1µM	nt	nt
O=[N+]([O-])c1cc(Cl)ccc1-c1nc(-c2ccccc2)no1	2.82µM	i	i	i	i	?
COCCCn1c(=O)c2sccc2n(Cc2cccc(C)c2)c1=O	i	-130.8	i	i	i	i
CCc1cnc2ccccc2c1/C=C/c1ccc(N(C)C)cc1	i	nt	nt	nt	nt	nt
O=C(Nc1ccc(OCC(=O)N2CCOCC2)cc1)Nc1cccc(Cl)c1	i	i	nt	i	i	i
c1ccc(-c2ccccc2-c2nc(-c3ccncc3)no2)cc1	i	i	i	i	i	i
O=C(/C=C/c1ccccc1)Nc1ccc(Cl)cn1	3.55µM	i	i	i	i	i
O=C(Nc1ccon1)c1sc2cc(F)ccc2c1Cl	i	i	i	i	i	?
COc1ccc2[nH]c3c(NCCC4=CCCCC4)ncnc3c2c1	i	-73.5	i	i	i	i
S=C(NCCc1cccc(Cl)c1)NC1CCCCC1	3.2µM	i	i	i	i	?
C=CCOc1ccc(CNc2ccc3[nH]c(=O)[nH]c3c2)cc1OCC	i	i	i	i	?	i
CC(=O)Nc1cnc(-c2ccc3c(c2)OCO3)cn1	2.82µM	nt	nt	nt	i	nt
CCCc1cc(=O)n2[nH]c(-c3ccc(Cl)cc3)cc2n1	7.1µM	i	nt	i	i	nt
N#CC(C#N)=C1C=C2C=C(N3CCCCCC3)CCC2CC1 (stereo not drawn)	i	i	i	i	i	i
C=CCOc1ccc(CNc2ccc3[nH]c(=O)[nH]c3c2)cc1	i	i	nt	i	11µM	i
CCOC(=O)c1cnc(Nc2nc3ccccc3o2)nc1CSc1nnc(C)s1	5µM	nt	i	nt	i	nt
CN=C(NC)NCc1ccccc1	nt	nt	nt	nt	i	nt
C/C(=N\NC(=O)c1c(Cl)cnn1C)c1ccc(NC(=O)c2ccc(Br)o2)cc1	10µM	i	i	i	i	i
CC(=O)c1cccc(NC(=O)Cn2c(=O)c(CNc3ccc(C)cc3)cc3cc4c(cc32)OCCO4)c1	i	nt	nt	nt	10µM	nt
Clc1ccccc1-c1nc(-c2ccncc2)no1	1.78µM!	i	i	i	i	?
S=C(NCCc1ccccc1)N1CCc2ccccc2C1	10µM	i	i	i	i	i
O=P(O)(O)OC[C@@H](O)CO	nt	nt	nt	nt	i	nt
SMILES	BRCA1 expr act	TSHR antag	TCR activator	N370S GC mod	GLS inh	p53 reactivation
CCC/C=C1/CCCOC(C(=O)NCCOC)(C(F)(F)F)C1 (stereo not drawn)	nt	nt	nt	i	nt	nt
O=C(O)c1cnn(-c2nc(-c3ccc(Cl)cc3)cs2)c1C(F)(F)F	4.47µM	i	i	i	i	?
COc1cc(/C=C2\N=C3CCCCCN3C2=O)ccc1O	?	i	i	i	i	?
NC(=NCc1ccc(Cl)cc1Cl)NC(=O)c1nc(Cl)c(N)nc1N	nt	nt	nt	i	nt	nt
O=C1/C(=C\c2ccc(O)c(O)c2)N=C2CCCCCN12	i	i	i	i	2.51µM	i
Cn1ncc(S(=O)(=O)Cc2ccccc2)c(Br)c1=O	nt	i	nt	nt	nt	nt
CC(=O)Nc1ccc(NC(=O)Nc2cccc3ccccc23)cc1	i	i	i	i	i	i
Ic1ccc(/C=C2\C=Cc3ccccc32)cc1	i	nt	nt	nt	nt	nt
O=C(Nc1nc(-c2ccccc2)cs1)c1ccc(N2CCOCC2)c([N+](=O)[O-])c1	i	-101.1	i	i	i	?
